System: LOC_OS05G16824-cb004
Experiment: thermal shift delta Tm vs DMSO control; higher = stronger stabilization (binding)
Conditions: 12.5 µM; protein concentration 2 µM
Method in brief: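 Thermal shift values come from differential scanning fluorimetry on purified rice kinase domains made in E. coli, with melting temperatures obtained from Boltzmann fits. Samples of 19.5 μl held 2 μM kinase, 100 mM potassium phosphate pH 7.5, 150 mM NaCl, 10% glycerol, 5 × SYPRO Orange and compound in DMSO, and were heated from 25°C to 95°C at 0.05°C/s. Each shift is a triplicate mean relative to the DMSO-only protein sample.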
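Note: purified Escherichia coli-expressed rice kinase domain construct.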

SMILES	thermal shift delta Tm [°C]
O=C1NC(=O)C(c2ccccc2[N+](=O)[O-])=C1Nc1ccc(O)c(Cl)c1	-13.3
CCOc1cc2ncc(C#N)c(Nc3ccc(OCc4ccccn4)c(Cl)c3)c2cc1NC(=O)/C=C/CN(C)C [Neratinib (HKI-272)]	-0.55
CCCS(=O)(=O)Nc1ccc(F)c(C(=O)c2c[nH]c3ncc(-c4ccc(Cl)cc4)cc23)c1F [Vemurafenib (PLX4032, RG7204)]	-0.4
Cc1cn(-c2cc(NC(=O)c3ccc(C)c(Nc4nccc(-c5cnccn5)n4)c3)cc(C(F)(F)F)c2)cn1 [Radotinib]	0.06
OC(c1cc(-c2ccc(Cl)cc2)nc2ccccc12)C1CCCCN1 (stereo not drawn) [Vacquinol-1]	1.23
Cc1cc(CS(=O)(=O)c2ccccc2)cc(OCc2ccc(CN3CCC[C@@H]3CO)cc2)c1	-3.52
Clc1ccc(Nc2nnc(Cc3ccncc3)c3ccccc23)cc1 [Vatalanib (PTK787) 2HCl]	-1.81
CN1CCN(c2ccc(Nc3cc(-c4cccc(-n5ccc6cc(C7CC7)cc(F)c6c5=O)c4CO)cn(C)c3=O)nc2)CC1	0.67
O=C1NC(=O)[C@@H](c2cn3c4c(cccc24)CCC3)[C@@H]1c1c[nH]c2ccccc12 [Tivantinib (ARQ 197)]	-2.47
COc1cc(-c2cc(-c3ccc(N4CCNCC4)cc3)cnc2C)cc(OC)c1OC	0.31
Cn1ncc(Cl)c1-c1cc(C(=O)N[C@H](CN)Cc2ccc(F)c(F)c2)oc1Cl	2.91
C[C@H](Nc1ncnc2nc[nH]c12)c1cc2cccc(Cl)c2c(=O)n1-c1ccccc1 [Duvelisib (IPI-145, INK1197)]	0.84
COc1cc2ncnc(Nc3ccc(F)c(Cl)c3)c2cc1OCCCN1CCOCC1 [Gefitinib (ZD1839)]	-0.18
C[C@@H](N)c1ccc(C(=O)Nc2ccnc3[nH]ccc23)cc1	-0.56
Cc1ccc(C(=O)Nc2cccc(C(F)(F)F)c2)cc1Nc1nc(-c2cccnc2)nc2c1cnn2C	-1.61
O=C1NC(=O)/C(=C/c2ccc3nccc(-c4ccncc4)c3c2)S1	0.06
Oc1c2ccccc2c2c3c(cccc13)N=N2	9.67
C=CC(=O)Nc1ccc2ncnc(Nc3cccc(Br)c3)c2c1	-2.41
COc1cc2nccc(Oc3ccc(NC(=O)NC4CC4)c(Cl)c3)c2cc1C(N)=O [Lenvatinib (E7080)]	-2.91

SMILES	thermal shift delta Tm [°C]
CN1CCCN(C(=O)c2cccc(-c3ccc(/C=C4/C(=O)Nc5ccc(Cl)cc54)o3)c2)CC1	4.08
CCc1cnn2c(NCc3ccc[n+]([O-])c3)cc(N3CCCC[C@H]3CCO)nc12	-0.11
O=C(Nc1ccc(OC(F)(F)F)cc1)c1sccc1NCc1ccnc2ccccc12	-0.83
CCOC(=O)c1cnc2ccc(-c3cncc(NS(=O)(=O)c4ccccc4)c3)cn12	1.63
CCCNC(=O)Nc1ccc(Oc2ncnc3cc(OC)c(OC)cc23)cc1Cl	-1.66
Cc1cc(Nc2ncnc3ccc(-c4ccc(CNCCS(C)(=O)=O)o4)cc23)ccc1Oc1ccn2ncnc2c1 [HER2-Inhibitor-1]	2.73
COc1cc2c(Oc3ccc(NC(=O)C4(C(=O)Nc5ccc(F)cc5)CC4)cc3F)ccnc2cc1OCCCN1CCOCC1	5.71
Cn1cc(-c2ccc3c(c2)CCN3C(=O)Cc2cccc(C(F)(F)F)c2)c2c(N)ncnc21	1.91
O=C(c1ccc(Nc2nccc(-c3cc4ccccc4s3)n2)cc1)N1CCC(N2CCCC2)CC1 [IKK-16 (IKK Inhibitor VII)]	7.99
Cc1cc(NC(=O)c2cccc(NC(=O)/C=C/CN(C)C)c2)ccc1Nc1nccc(-c2cccnc2)n1	1.96
CC(C)[C@H](CO)Nc1nc(Nc2cccc(Cl)c2)c2ncn(C(C)C)c2n1 [Purvalanol A]	10.1
C=CC(=O)Nc1cccc(Nc2nc(Nc3ccc(OCCOC)cc3)ncc2F)c1	5.6
Cc1c(C(=O)Nc2ccc(Oc3ccnc4[nH]cc(-c5ccccc5)c34)c(F)c2)c(=O)n(-c2ccc(F)cc2)n1C	1.37
COc1cc(Nc2ncc(F)c(Nc3ccc4c(n3)N(COP(=O)(O)O)C(=O)C(C)(C)O4)n2)cc(OC)c1OC [Fostamatinib (R788)]	12
CC(C)c1c2cc(-c3ccnc(NC4CCC(NC5CCOCC5)CC4)n3)ccc2nn1C (stereo not drawn)	-6.14
Cc1nc2ccc(-n3ncc(C(=O)c4cc5ccccc5[nH]4)c3N)cc2[nH]1	0.01
COc1cc2ncnc(Sc3nnc(C)s3)c2cc1OC	-0.85
CCOc1cn(-c2ccc(F)cc2C)nc1C(=O)Nc1ccc(Oc2ccnc3cc(OC)c(OC)cc23)c(F)c1	-0.65
COc1ccc([C@@H]2OC[C@H]3[C@@H]2CO[C@@H]3c2ccc(O[C@@H]3O[C@H](CO)[C@@H](O)[C@H](O)[C@H]3O)c(OC)c2)cc1OC [Forsythin]	-9.57
